This experiment has as its system HepG2. Briefly: GSK_TCMDC: Percent inhibition of human HepG2 cell line. Test compounds present at 10uM. In kind it is functional.
With `O=C(O)C(F)(F)F.O=C1CCCN1CCCNCc1cccc(-c2ccc(-c3nc4cc(C(F)(F)F)ccc4[nH]3)cc2)c1`, the Inhibition came out at 15%.
The result for `CN1CCc2cc(NS(=O)(=O)c3ccc(-c4ccc(Cl)cc4)cc3)c(OCCCN3CCCCC3)cc2CC1.Cl` reads 91%; that for `Cc1cc(N(C)CCCN(C)C)nc(Nc2ccc(Cl)cc2)n1`, 7%.

As a reminder, the Inhibition is how much of the control response was suppressed.

The values above are taken from ChEMBL document CHEMBL1157539, “Thousands of chemical starting points for antimalarial lead identification” (Nature, 2010).
